# Data published in the supplement of paper PMC6555819.
# Tested on: PPARg:RXRa 270nM:90nM, anti-RXR (NR concentration 270 nM, RXRa partner concentration 90 nM)
# Experiment: PBM binding z-score (relative to random genomic background probes); higher = stronger binding; sequences stand for … in GC…GCGATTGACAGCGTAGAATGAAGG
# Summary of the method: (§1)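 Ligand-free nuclear receptor dimers were applied to custom Agilent 4×180K protein-binding microarrays whose double-stranded probes carried direct-repeat seeds, single-nucleotide variants, half-site ablations and random human genomic background sequences in 34-nt variable regions. Incubation lasted 1 h. Binding z-scores were computed against the random background probes from regression-normalized fluorescence.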
row,Sequence,PBM binding z-score
1,TGTCAAAGTTCAAAGGTAAGGTAAGTATCCACAC,7.6
2,TCAGATAGGTAAATGCTAGGTGAAAGTCCGATCT,2.17
3,CCTACTGGGCCAAAGGTCATTGAGTCCAATGCTC,9.86
4,GGAACGTGGGCATTCGAGTTGATAGCATGGCGAT,-0.631
5,TCTGCCAGGTCAGTTGGTCAGCTAACGAGCTGCC,1.28
6,ATCTCTAGGTAAAAGTTCCGTGAATCCCGAGGAT,4.22
7,TTTAGCAGGCCAGAGGGTCACTCAAGAGGTACGG,2.99
8,CGAACTAGGTCATCCAGGAAAGTGAATACATTGA,6.29
9,GATACAGGGTAAAGGCCAGAGTACGCGTATTGAT,5.45
10,TCTGCTAGGTCAACGATGTTCAGCTAATCTGCTA,3.01
11,TCGTGTAGGTTAGTCGGGGCATTCAGCCAACATA,1.38
12,CCGACTGGGGCATAAGGTTGCCATAAGCCAGCCC,1.81
13,GATGCTAGGTCAGGTTGGTCAGCTAACGGGTACG,0.805
14,GCTACTGGGGCATCAGCAGGTTACCATAACTTAA,2.01
15,GCTCAGAGGACAAGGTCAGAGCTTTGTCCGTAGA,0.936
16,CCAGACAGGTGTGAAGGTAACTCAGCCTCGATTA,-0.131
17,GCAGACAGGTGAAACGCAGGTAACTCAGGGTGGC,-0.117
18,TCATATAGGTAATACACGTGAAAGTCGGCATCTA,2.03

# Tested on: PPARg:RXRa 30nM:10nM, anti-RXR (NR concentration 30 nM, RXRa partner concentration 10 nM)
# Experiment: as above
# Summary of the method: as §1
row,Sequence,PBM binding z-score
1,CGTCCAAGGCCAAGGTCAGTGAAAGAGACTCGAA,-0.305
2,CCGACTGGGCCAAGGTTACCATAACGCACAGCCA,0.199
3,AGTCATAGTTCAGGACGAGGTAACGTAAAGCACG,0.782
4,CGAACTAGGTCAAGGACAGTTAATCTCCGCACGC,3.78
5,ATCTCTAGGTAAAAGCTCAGTGAATCCCGAGGAT,1.27
6,CGTCCAAGGTCGATGCTAGGTCAGTGAAAGCATT,-0.65
7,CGTCCAAGGTCAATGCTAGGTCAGTCAAAGCATT,1.11
8,TCTTGTAGATCATTAGAGGTTAAGAAAGTGCGCT,2.85
9,CGAACGAGGGCATGATTTGATAGCAAATGCCGAT,0.141
10,CGGCCTAGGTCAGGGCCAGTATAGGAGGAACGTT,-0.446
11,CAAACTAGGTCACAGAGGTCATAGTCCGTGCGTA,7.14
12,GCTAGCAGGCCATTTGGGTCATTCAATGACGGGC,-0.872
13,CCTAATGGGCCAAGGTCATTGATCAGTCAAAGCA,0.651
14,GCGACTGGGGCATCAGCAGATTACCATAACTTAA,-0.24
15,TCTCGGAGGACACGAAGGTCCGAGCTTTCCAGAG,1.71
16,ACAGACAGATGAGTGAAGGTAACTCAGCTGGACG,0.259
17,CCTTACGGGTCACTCCAGGTAATAGCATCGGAGT,1.47
18,CCTACTGGCCCAAAAAGGTCATTGATGCCGATAA,0.585
19,CGAACTAGGTCAGAAGAGGACAGTGAAGGATGAT,2.29
20,ATACCAAGGTGATCGTGAGGTCGTGGATACTAAC,-0.103

row,Sequence,PBM binding z-score
1,TGTCACAGTTCAAAGGTAACGTAAGTATCCACAC,1.68
2,ATCTCTAGGTAAAGATAATTCAGTGAATGCAAAT,0.443
3,TGTCAAAGTTCAAAGGTAAGGTAAGTATCCACAC,5.24
4,TCAGATAGGTAAATGCTAGGTGAAAGTCCGATCT,3.59
5,CCTACTGGGCCAAAGGTCATTGAGTCCAATGCTC,10.1
6,GGAACGTGGGCATTCGAGTTGATAGCATGGCGAT,-0.7
7,TCTGCCAGGTCAGTTGGTCAGCTAACGAGCTGCC,1.13
8,ATCTCTAGGTAAAAGTTCCGTGAATCCCGAGGAT,2.6
9,TTTAGCAGGCCAGAGGGTCACTCAAGAGGTACGG,1.1
10,CGAACTAGGTCATCCAGGAAAGTGAATACATTGA,4.25
11,GATACAGGGTAAAGGCCAGAGTACGCGTATTGAT,3.7
12,TCTGCTAGGTCAACGATGTTCAGCTAATCTGCTA,2.01
13,TCGTGTAGGTTAGTCGGGGCATTCAGCCAACATA,2.34
14,CCGACTGGGGCATAAGGTTGCCATAAGCCAGCCC,-0.189
15,GATGCTAGGTCAGGTTGGTCAGCTAACGGGTACG,-0.511
16,GCTACTGGGGCATCAGCAGGTTACCATAACTTAA,0.134
17,GCTCAGAGGACAAGGTCAGAGCTTTGTCCGTAGA,-0.588
18,CCAGACAGGTGTGAAGGTAACTCAGCCTCGATTA,-0.615
19,GCAGACAGGTGAAACGCAGGTAACTCAGGGTGGC,-0.52
20,TCATATAGGTAATACACGTGAAAGTCGGCATCTA,3.93

# Tested on: PPARg:RXRa 90nM:30nM, anti-RXR (NR concentration 90 nM, RXRa partner concentration 30 nM)
# Experiment: as above
# Summary of the method: as §1
row,Sequence,PBM binding z-score
1,CGTCCAAGGCCAAGGTCAGTGAAAGAGACTCGAA,0.665
2,CCGACTGGGCCAAGGTTACCATAACGCACAGCCA,1.39
3,AGTCATAGTTCAGGACGAGGTAACGTAAAGCACG,0.867
4,CGAACTAGGTCAAGGACAGTTAATCTCCGCACGC,5.73
5,ATCTCTAGGTAAAAGCTCAGTGAATCCCGAGGAT,2.35
6,CGTCCAAGGTCGATGCTAGGTCAGTGAAAGCATT,-0.0604
7,CGTCCAAGGTCAATGCTAGGTCAGTCAAAGCATT,3.32
8,TCTTGTAGATCATTAGAGGTTAAGAAAGTGCGCT,2.33
9,CGAACGAGGGCATGATTTGATAGCAAATGCCGAT,0.0789
10,CGGCCTAGGTCAGGGCCAGTATAGGAGGAACGTT,0.244
11,CAAACTAGGTCACAGAGGTCATAGTCCGTGCGTA,7.77
12,GCTAGCAGGCCATTTGGGTCATTCAATGACGGGC,-0.17
13,CCTAATGGGCCAAGGTCATTGATCAGTCAAAGCA,2.34
14,GCGACTGGGGCATCAGCAGATTACCATAACTTAA,0.0962
15,TCTCGGAGGACACGAAGGTCCGAGCTTTCCAGAG,1.12
16,ACAGACAGATGAGTGAAGGTAACTCAGCTGGACG,0.0616
17,CCTTACGGGTCACTCCAGGTAATAGCATCGGAGT,2.94
18,CCTACTGGCCCAAAAAGGTCATTGATGCCGATAA,1.93
19,CGAACTAGGTCAGAAGAGGACAGTGAAGGATGAT,4.02
20,ATACCAAGGTGATCGTGAGGTCGTGGATACTAAC,0.493

row,Sequence,PBM binding z-score
1,TGTCACAGTTCAAAGGTAACGTAAGTATCCACAC,3.69
2,ATCTCTAGGTAAAGATAATTCAGTGAATGCAAAT,0.348
3,TGTCAAAGTTCAAAGGTAAGGTAAGTATCCACAC,7.45
4,TCAGATAGGTAAATGCTAGGTGAAAGTCCGATCT,2.99
5,CCTACTGGGCCAAAGGTCATTGAGTCCAATGCTC,10.7
6,GGAACGTGGGCATTCGAGTTGATAGCATGGCGAT,-0.858
7,TCTGCCAGGTCAGTTGGTCAGCTAACGAGCTGCC,0.918
8,ATCTCTAGGTAAAAGTTCCGTGAATCCCGAGGAT,3.7
9,TTTAGCAGGCCAGAGGGTCACTCAAGAGGTACGG,2.42
10,CGAACTAGGTCATCCAGGAAAGTGAATACATTGA,5.91
11,GATACAGGGTAAAGGCCAGAGTACGCGTATTGAT,5.48
12,TCTGCTAGGTCAACGATGTTCAGCTAATCTGCTA,2.42
13,TCGTGTAGGTTAGTCGGGGCATTCAGCCAACATA,1.62
14,CCGACTGGGGCATAAGGTTGCCATAAGCCAGCCC,1.12
15,GATGCTAGGTCAGGTTGGTCAGCTAACGGGTACG,0.0836
16,GCTACTGGGGCATCAGCAGGTTACCATAACTTAA,1.34
17,GCTCAGAGGACAAGGTCAGAGCTTTGTCCGTAGA,0.0916
18,CCAGACAGGTGTGAAGGTAACTCAGCCTCGATTA,-0.443
19,GCAGACAGGTGAAACGCAGGTAACTCAGGGTGGC,-0.467
20,TCATATAGGTAATACACGTGAAAGTCGGCATCTA,2.92
